Holding throughout (experiment): NCI-60 one-dose screen, 48 h (100 = growth as untreated, 0 = no growth, -100 = all killed)
One test concerns SK-MEL-2 melanoma. Conditions: 10 µM unless noted.
The test system of the next test is EKVX NSCLC. Conditions: 10 µM unless noted.
The subject of a further test is SN12C renal. Conditions: 10 µM unless noted.
A further test relates to UO-31 renal. Conditions: 10 µM unless noted.
In the next test the test system is TK-10 renal. Conditions: 10 µM unless noted.
The subject of the next test is ACHN renal. Conditions: 10 µM unless noted.
The subject of a further test is CAKI-1 renal. Conditions: 10 µM unless noted.
For a further test, the system named is A498 renal. Conditions: 10 µM.
A further test concerns HL-60(TB) leukemia. Conditions: 10 µM unless noted.
The next test has as its system CCRF-CEM leukemia. Conditions: 10 µM unless noted.
The next test relates to MOLT-4 leukemia. Conditions: 10 µM unless noted.
Another test has as its system SR leukemia. Conditions: 10 µM unless noted.
The subject of a further test is RPMI-8226 leukemia. Conditions: 10 µM unless noted.
The next test concerns OVCAR-8 ovarian. Conditions: 10 µM unless noted.
A further test relates to OVCAR-5 ovarian. Conditions: 10 µM unless noted.
The subject of a further test is OVCAR-4 ovarian. Conditions: 10 µM unless noted.
The next test relates to SK-OV-3 ovarian. Conditions: 10 µM unless noted.
For the next test, the system named is IGROV1 ovarian. Conditions: 10 µM unless noted.
A further test concerns OVCAR-3 ovarian. Conditions: 10 µM unless noted.
The subject of the next test is HS 578T breast. Conditions: 10 µM unless noted.

This is part of a sample that, as a whole, favours compounds with a hit. Of some 83,000 tested, about 20% had one in any assay.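 Step 1: grow cells in 96-well plates. Step 2: add test compound at a single concentration. Step 3: incubate 48 h. Step 4: record percent growth.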 Values without a mark were called inactive. Activity calls are given as the source filed them. How the source made its calls: active means growth percent below 10; inactive means the rest.

In PubChem BioAssay (NCI) one finds growth data, which are given here for 8 compounds.

For the compound `C/C(CC(C)(C)N1CC1)=N\NC(=O)Nc1cccc2ccccc12`, the growth in the test with SK-MEL-2 melanoma is 72.9%; with EKVX NSCLC it was 78.5%; in the test with SN12C renal, 63.3%; in the test on UO-31 renal, 57.9%; in the test on TK-10 renal, 61.3%; in the test on ACHN renal, 42.3%. Also, the growth was 28.9% in the test with CAKI-1 renal; 59.3% in the test with A498 renal; 77.6% in the test with HL-60(TB) leukemia; 82.3% with CCRF-CEM leukemia; 12.2% in the test with MOLT-4 leukemia; 20.9% in the test with SR leukemia. The growth was 72.7% with RPMI-8226 leukemia; 44.1% in the test with OVCAR-8 ovarian; 100% in the test on OVCAR-5 ovarian; 55.8% with OVCAR-4 ovarian; 79.3% with SK-OV-3 ovarian; 38.8% in the test with IGROV1 ovarian. In addition, the figures for the growth with OVCAR-3 ovarian and with HS 578T breast were 48.3% and 79.8%, respectively.
For the compound `CC12CCC=CC1CCC1C2CCC2(C)C(c3ccc(=O)oc3)CCC12O` (centres undefined), the growth in the test with SK-MEL-2 melanoma is -34.4% (active); in the test on EKVX NSCLC it was -90.1% (active); in the test on SN12C renal, -18.8% (active); in the test on UO-31 renal, -94.5% (active); in the test with TK-10 renal, -69.8% (active); with ACHN renal, -89.9% (active). The growth was -61.3% (active) with CAKI-1 renal; -19.9% (active) in the test on A498 renal; -28% (active) in the test with HL-60(TB) leukemia; -16.6% (active) in the test on CCRF-CEM leukemia; -16.7% (active) with MOLT-4 leukemia; -4.41% (active) in the test on SR leukemia. The growth was -14.1% (active) in the test with RPMI-8226 leukemia; -51.4% (active) with OVCAR-8 ovarian; -80.4% (active) with OVCAR-5 ovarian; -52.8% (active) in the test on OVCAR-4 ovarian; -11% (active) in the test with SK-OV-3 ovarian; -12.3% (active) in the test on IGROV1 ovarian. In addition, the growth was -74.5% (active) with OVCAR-3 ovarian and -14.8% (active) with HS 578T breast.
Turning to `CC[C@H](C)[C@H](NC(=O)C12C3C4C1C1C2C3C41NC(C)=O)C(=O)N(C)[C@H](C[C@@H](OC(C)=O)c1nc(C(=O)N[C@@H](Cc2ccccc2)C[C@H](C)C(=O)OC)cs1)C(C)C` (some centres undefined), the growth in the test with SK-MEL-2 melanoma was 49.2%; with EKVX NSCLC it was 38.6%; in the test on SN12C renal, 25.6%; in the test on UO-31 renal it was 59.8%; in the test on TK-10 renal, 62%; in the test with ACHN renal, 36.6%. Further, the growth in the test with CAKI-1 renal was 74.1%; in the test with A498 renal, -10.4% (active); in the test with HL-60(TB) leukemia it was -13.3% (active); in the test with CCRF-CEM leukemia, 12.2%; in the test on MOLT-4 leukemia, 17.7%; in the test on SR leukemia it was 16.6%. Also, the growth was 2.37% (active) with RPMI-8226 leukemia; 17% in the test with OVCAR-8 ovarian; 47.8% in the test with OVCAR-5 ovarian; 38.7% with OVCAR-4 ovarian; 48.5% in the test on SK-OV-3 ovarian; 31.1% in the test with IGROV1 ovarian. Besides, in the test with OVCAR-3 ovarian, the growth was -33.8% (active).
Regarding `O=NNc1ccccn1`, the growth was 23.3% in the test with SK-MEL-2 melanoma; 109% in the test with EKVX NSCLC; 87.4% in the test with SN12C renal; 83.6% in the test with UO-31 renal; 91% in the test on TK-10 renal; 11.2% with ACHN renal. The growth in the test with CAKI-1 renal is 43.6%; in the test with A498 renal it was 96.5%; with HL-60(TB) leukemia it was 73.8%; in the test on CCRF-CEM leukemia, 126%; in the test with MOLT-4 leukemia, 67.9%; in the test on SR leukemia it was 66.7%. Besides, the growth in the test on RPMI-8226 leukemia is 102%; in the test on OVCAR-8 ovarian, 80.3%; in the test on OVCAR-5 ovarian, 68%; in the test on OVCAR-4 ovarian, 90.8%; in the test with SK-OV-3 ovarian, 90%; in the test on IGROV1 ovarian, 86.1%. Further, the figures for the growth with OVCAR-3 ovarian and with HS 578T breast were 112% and 89.7%, respectively.
Consider `C[S+]1C=Cc2ccccc2C1c1ccc(Cl)cc1` (centres undefined), for which the growth is 92.7% in the test with SK-MEL-2 melanoma; 90.6% in the test on EKVX NSCLC; 96% in the test on SN12C renal; 75.6% with UO-31 renal; 101% in the test with TK-10 renal; 99.3% with ACHN renal. Moreover, the growth with CAKI-1 renal is 72.7%; in the test on A498 renal, 96%; in the test with HL-60(TB) leukemia, 91.3%; in the test on CCRF-CEM leukemia, 73.7%; with MOLT-4 leukemia, 85.7%; in the test on SR leukemia it was 93.4%. The growth with RPMI-8226 leukemia was 40.8%; in the test with OVCAR-8 ovarian it was 95.2%; in the test with OVCAR-5 ovarian, 118%; in the test with OVCAR-4 ovarian, 66.5%; in the test with SK-OV-3 ovarian, 116%; with IGROV1 ovarian it was -85.2% (active). The values for the growth with OVCAR-3 ovarian and with HS 578T breast were 89.8% and 77.7%, respectively.
For `CC(=O)O[C@@H]1CC[C@]2(C)[C@H]3CC[C@]4(C)C(=O)CC[C@H]4[C@@H]3C[C@@H]3SC(N)=N[C@@]32C1`, the growth is 49.8% in the test on SK-MEL-2 melanoma; 78.3% with EKVX NSCLC; 77.3% in the test on SN12C renal; 79.3% in the test on UO-31 renal; 91.1% in the test with TK-10 renal; 93.7% with ACHN renal. In addition, the growth was 61.1% with CAKI-1 renal; 50.7% in the test on A498 renal; 44.5% in the test with HL-60(TB) leukemia; 44.2% with CCRF-CEM leukemia; 45.6% in the test with MOLT-4 leukemia; 31.7% with SR leukemia. Moreover, the growth with RPMI-8226 leukemia was 48.4%; in the test with OVCAR-8 ovarian it was 76.8%; with OVCAR-5 ovarian, 98.7%; in the test on OVCAR-4 ovarian it was 84%; in the test on SK-OV-3 ovarian it was 79.1%; with IGROV1 ovarian it was 67.3%. Besides, the values for the growth with OVCAR-3 ovarian and in the test with HS 578T breast were 36.2% and 54.5%, respectively.
For `COc1cc(/C=N/C2=C(C#N)C(c3ccco3)c3c(c4cc(C)ccc4oc3=O)O2)cc(OC)c1OC` (centres undefined), the growth was 94.1% in the test on SK-MEL-2 melanoma; 95.1% in the test with EKVX NSCLC; 99.5% in the test with SN12C renal; 67.9% in the test on UO-31 renal; 109% in the test with TK-10 renal; 90.1% with ACHN renal. For the same compound, the growth is 85.8% in the test on CAKI-1 renal; 86.6% with A498 renal; 96.1% with HL-60(TB) leukemia; 96.5% with CCRF-CEM leukemia; 106% in the test with MOLT-4 leukemia; 74.8% with SR leukemia. Besides, the growth with RPMI-8226 leukemia is 101%; in the test with OVCAR-8 ovarian, 101%; in the test on OVCAR-5 ovarian, 105%; with OVCAR-4 ovarian it was 97.6%; with SK-OV-3 ovarian, 92.6%; in the test with IGROV1 ovarian, 83.1%. The growth in the test with OVCAR-3 ovarian was 91.4%; with HS 578T breast, 64.3%.
Consider `CC[S][Hg][Cl]`, for which the growth was 105% in the test on SK-MEL-2 melanoma; 106% with EKVX NSCLC; 105% in the test on SN12C renal; 87.9% with UO-31 renal; 115% in the test on TK-10 renal; 101% in the test on ACHN renal. In addition, the growth was 89.7% in the test on CAKI-1 renal; 115% in the test with A498 renal; 113% with HL-60(TB) leukemia; 93.4% with CCRF-CEM leukemia; 109% in the test with MOLT-4 leukemia; 98.1% with SR leukemia. For the same compound, the growth was 114% with RPMI-8226 leukemia; 102% in the test on OVCAR-8 ovarian; 116% in the test on OVCAR-5 ovarian; 122% with OVCAR-4 ovarian; 110% in the test on SK-OV-3 ovarian; 112% with IGROV1 ovarian. Besides, the growth was 109% in the test on OVCAR-3 ovarian and 106% in the test on HS 578T breast.
